Source: PubChem (National Center for Advancing Translational Sciences (NCATS))
GAA inhib: inhibitors of human lysosomal alpha-glucosidase; purified human GAA, 4-MU-alpha-glucoside fluorescence; Potency, µM (top dose mostly 76.9 µM), actives largely listed as inhibitors; actives 0.005% (n = 200,000); AID 1466
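Activity normalized between no-enzyme (basal) and enzyme-only wells. Conditions: 4 nM human enzyme, 400 uM fluorogenic substrate, citrate/phosphate pH 5.0 with Tween-20, 20 min room temperature, compounds up to 77 uM.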
GAA spleen mod: lysosomal alpha-glucosidase (human) modulation | Potency, µM (series often up to 79.9 µM), actives largely listed as inhibitors | human spleen homogenate, 4-MU-alpha-glucoside fluorescence | AID 2112 | actives 0.006% (n = 240,000)
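AC50 values come from Hill-equation fits of concentration-response data, normalized to no-enzyme and full-activity controls. Enzyme source: 1 ug human spleen homogenate; 1 mM fluorogenic 4-MU glucoside, pH 5.0 citrate buffer, 37 C, 40 min.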
GAA glycogen mod: alters human alpha-glucosidase cleavage of glycogen | P10253 | recombinant GAA, glycogen substrate, Amplex Red glucose oxidase fluorescence | Potency, µM (series often up to 76.4 µM), most hits filed as inhibitors | actives 0.38% (n = 300,000);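 note: the screen sought inhibitors and activators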
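Recombinant human alpha-glucosidase (4 nM final) hydrolysed bovine liver glycogen (30 ug) for 40 min at 37 C in pH 5.0 citrate/phosphate with 0.01% Tween-20. Released glucose detected by glucose oxidase/Amplex Red, Ex 573/Em 610 nm. Compounds up to 77 uM; AC50 from Hill fits.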
N370S GC mod: N370S glucocerebrosidase modulation, Gaucher chaperone candidate | N370S GC spleen homogenate, 4MU-glucoside fluorescence | actives 0.092% (n = 330,000) | Potency, µM (series often up to 59.4 µM), usual class: inhibitors | P04062 | AID 2101
LMNA splice mod: LMNA splicing modulation. Potency, µM (titrated, usually from 46.1 µM), hits mostly inhibitors. HeLa LMNA splicing GFP/RFP minigene ratio, 48 h. actives 0.01% (n = 200,000). AID 1487; active = well fitted inhibition curve with a large enough effect in the signal ratio, with a control signal flat, not every such curve was filed as active; inconclusive = small, poorly fitted or top-dose-only effect, or effect the other way, or a change in a side signal; the % refers to the signal ratio
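S3 HeLa cells stably expressing lamin A-EGFP splicing minigene plus DsRed2, 600 cells/well, 48 h compound exposure at 37C. Laser-scanning cytometry; analysed as GFP (500-530 nm)/RFP (575-640 nm) total intensity ratio; 0.5% DMSO vehicle.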
Numbers stand for hits; - = inactive; ? = inconclusive; . = no result shown; ! = a repeat was not active; [ ] = remark or other dose. Shown are actives, neighbours in structure and some others; about 0.42% of the full set was active somewhere. Unless noted, calls come from the whole dose curve; as a rule, active = well fitted curve in the direction sought with a large enough effect; inconclusive = small, poorly fitted or top-dose-only effect, or another doubt; inactive = no such curve, though single readings can be large; an effect the other way counts as inactive or inconclusive.

SMILES | GAA inhib | GAA spleen mod | GAA glycogen mod | N370S GC mod | LMNA splice mod
CCCCCCCC1=CC2=C(Cl)C(=O)C(C)(OC(C)=O)C(=O)C2=CO1 (centres undefined) | . | - | . | - | .
CC1Sc2ccc(S(=O)(=O)CCC(=O)Nc3ccccn3)cc2NC1=O (centres undefined) | . | . | . | - | .
CC(=O)O[C@@H]1[C@@H](O)CN[C@@H]1Cc1ccccc1 | . | - | . | - | .
O=C(/C=C/c1ccc(O)cc1)c1ccc(O)cc1O | - | - | - | 1.8µM! | ?
Cc1ccc(C(O)(C(=O)NNc2ccccn2)c2ccc(C)cc2)cc1 | - | - | 5µM | - | .
COc1ccc(Nc2cc(C)c3c(O)cccc3n2)cc1 | . | - | 22µM | - | .
O=C(/C=C\c1ccc(O)c(O)c1)O[C@@H](Cc1ccc(O)c(O)c1)C(=O)O | . | - | . | - | .
O=C(/C=C/c1ccc(O)c(O)c1)c1ccccc1O | . | - | 7.9µM | - | .
Cc1cc(=O)[nH]c2c(C)c(Cl)ccc12 | -[15.4 µM] | - | - | - | -
COc1ccccc1NC(=S)N(CCCN1CCOCC1)Cc1cn(C)c2ccccc12 | - | - | - | ? | ?
CC[C@H](C)[C@H](NC(=O)[C@H](Cc1ccc(O)cc1)NC(=O)[C@@H]1CCCN1C(=O)[C@@H](N)CCCN=C(N)N)C(=O)N[C@@H](CC(C)C)C(=O)O | . | - | . | - | .
COc1cccc(Cn2c(=O)c(-c3ccc(Cl)cc3)nc3cncnc32)c1 | . | - | . | - | ?
Cc1cc(C)cc(N(CC(=O)NC2CCCCCC2)S(=O)(=O)c2c(C)[nH]c(=O)[nH]c2=O)c1 | . | - | - | 0.71µM | .
COc1cc(-c2nnc(SCc3cc(=O)oc4cc(O)c(O)cc34)o2)cc(OC)c1OC | - | - | 16µM | - | ?
COc1cc(/C=N/Nc2ccccc2C(F)(F)F)ccc1O | - | ? | 35µM | - | .
CCOc1cc(/C=N/Nc2nnc(C)n2N)ccc1O | . | . | 11µM | - | .
CC[C@H](C)[C@H](NC(=O)[C@H](CC(=O)O)NC(=O)[C@H](CC(C)C)NC(=O)[C@H](Cc1cnc[nH]1)NC(=O)[C@H](C)NC(=O)[C@H](Cc1ccccc1)NC(=O)[C@H](Cc1ccc(O)cc1)NC(=O)[C@@H](NC(=O)[C@H](C)NC(=O)[C@H](CCC(=O)O)NC(=O)[C@H](CCC(=O)O)NC(=O)[C@H](CC(=O)O)NC(=O)CCC(=O)O)C(C)C)C(=O)N[C@H](C(=O)N[C@@H](Cc1c[nH]c2ccccc12)C(=O)O)[C@@H](C)CC | . | - | . | - | .
Cc1ccn2c(NC3CCCC3)c(-c3ccncc3)nc2c1 | - | - | 28µM | - | -
CCOC(=O)CSc1nnc(-c2cc(OC)c(OC)c(OC)c2)o1 | - | - | - | - | ?
CN(Cc1ccco1)c1ncnc2ccc(-c3ccc4c(c3)OCCO4)cc12 | . | . | . | - | .
Cc1[nH][nH]c(=O)c1C(c1ccc(-c2ccc(Cl)c(Cl)c2)o1)c1c(C)[nH][nH]c1=O | - | - | 32µM | - | -
COc1ccc(/C=C\c2onc(C)c2S(=O)(=O)N2CCC(C(=O)Nc3cccc(Cl)c3)CC2)cc1 | . | . | - | . | .
Cc1ccnc(Nc2nc(-c3ccc(O)c(O)c3)cs2)c1 | . | . | 6.3µM | - | .
Oc1ccc(C(c2nnnn2C2CCCCC2)N2CCOCC2)cc1 (centres undefined) | - | - | - | - | -
ClC1=C(Cl)C(Cl)(Cl)C(Cl)=C1Cl | . | - | . | - | .
SMILES | GAA inhib | GAA spleen mod | GAA glycogen mod | N370S GC mod | LMNA splice mod
COc1ccc2c(c1OC)C(Cc1ccccc1)N1CCc3cc4c(cc3C1=C2)OCO4 (centres undefined) | . | - | . | - | .
COc1ccc(CNc2ncnc3ccc(-c4c(C)noc4C)cc23)c(OC)c1 | . | - | . | - | 2.8µM
Cc1ccc(NNC(=O)C(O)(c2cccc(C(F)(F)F)c2)c2cccc(C(F)(F)F)c2)cc1 | ? | - | - | - | ?
Cc1ccc(C2C3=C(CC(C)(C)CC3=O)N=C3c4ccccc4C(=O)C32)cc1 (centres undefined) | - | - | - | 15.8µM | ?
CCOC(=O)C1=C(C)NC2=C(C(=O)CC(C)(C)C2)C1c1cccc(C)n1 (centres undefined) | ? | - | - | - | -
CCCCCCCCCCCCCCC/C=C/[C@@H](O)[C@H](NC(=O)CCCCCCCCCCCCC)OC (tested in a mixture with another compound) | . | - | . | - | -
O=C(O)C1OC(Oc2c(-c3ccc(O)c(O)c3)oc3cc(O)cc(O)c3c2=O)C(O)C(O)C1O (centres undefined) | -[15.4 µM] | - | 4µM | - | ?
COc1ccc(NC(=S)NNC(=S)Nc2cccc(C(F)(F)F)c2)cc1 | - | - | 4.5µM | - | .
CC1(C)CN(c2ccccc2)N(C(=O)c2ccc(C#N)cc2)C1=O | - | - | 20µM | - | -
Cc1ccc2[nH]c(=O)c(-c3nc4cc(C)ccn4c3NCc3ccco3)cc2c1 | ? | - | 9.9µM | - | ?
Cc1cc(O)c(C(C)C)cc1N=C1CSC(=O)N1 | - | - | 18µM | - | -
COc1ccc(C2=Nn3c(nnc3-c3cccc(OC)c3OC)SC2)c(OC)c1 | . | - | . | - | .
Brc1ccc(-c2nc3ncccn3c2Nc2ccc3c(c2)OCCO3)o1 | - | - | 22µM | - | -
COc1ccccc1CNc1ccnc(-c2ccccc2Cl)n1 | . | - | . | ? | ?
CCOc1ccc(NC(=O)N2CCC(CN3CCC(C)CC3)CC2)cc1 | . | . | - | . | -
O=C(CN1CCN(c2ccccc2)CC1)N1CCc2ccccc21 | . | . | - | - | .
COc1ccc(O)c(-c2cc(-c3cccs3)[nH]n2)c1 | - | - | 40µM | -[2.35 µM] | -
CCCCc1nc2c(c3c1C[C@H](C)OC3)CN(C(=O)NCCc1c[nH]c3ccccc13)CC2 | . | -[17.4 µM] | . | -[12.8 µM] | -[9.22 µM]
O=C(NNC(=O)c1ccccc1F)C1=NN(c2ccccc2)C(=O)CC1 | . | . | 50µM | - | .
Cc1ccc(S(=O)(=O)Nc2cc(Cl)c(O)cc2C)cc1 | - | - | 22µM | - | ?
CCN(C(=O)CN1CCN(c2ccccc2O)CC1)c1c(N)n(Cc2ccccc2)c(=O)[nH]c1=O | - | - | 9.9µM | - | -
COc1cc(-c2nc3ncccn3c2Nc2ccc(C)cc2C)ccc1O | . | . | 10µM | . | .
COc1ccc(OC)c(/C=N/Nc2nncn2/N=C/c2cc(OC)ccc2OC)c1 | - | - | - | - | ?
CCCCC/C=C\C=C\C(O)CCCCCCCC(=O)O (centres undefined) | . | - | . | - | .
Cc1ccn2c(NC3CCCC3)c(-c3ccccn3)nc2c1 | - | - | ? | - | ?
SMILES | GAA inhib | GAA spleen mod | GAA glycogen mod | N370S GC mod | LMNA splice mod
Nc1nc(-c2ccccc2)c(N=Nc2cccc3ccccc23)s1 | - | - | - | ? | ?
O=[N+]([O-])c1cccc(Cl)c1 | . | - | . | - | .
CC1(C)CC(=O)C2=C(C1)N=C1c3ccccc3C(=O)C1C2c1ccc(Cl)cc1 (centres undefined) | - | - | - | 14.1µM | ?
CC(C)(C)NC(=S)Nc1ccc(Nc2ccccc2)cc1 | - | ? | 14µM | - | -
O=C(/C=C/c1ccccc1)c1ccc(O)cc1O | . | - | . | - | .
COc1ccc(NC(=S)NNc2ccc([N+](=O)[O-])cc2S(=O)(=O)Nc2ccc(C)cc2C)cc1 | ? | - | ? | 22.4µM | ?
O=C(CN1CCN(c2ccc(O)cc2)CC1)N1CCc2ccccc21 | . | . | 5µM | - | .
O=C(Nc1cc(S(=O)(=O)N2CCOCC2)ccc1N1CCOCC1)c1cc(=O)[nH]c2ccccc12 | ? | - | 28µM | - | .
N#CC1=C(SCC(=O)NC2CC2)NC(=O)C(C#N)C12CCCCC2 (centres undefined) | - | - | 25µM | - | -
